Experimental data from PubChem BioAssay AID1159580 (chemical genetic matrix, 2015).
Among all 5,500 compounds or so, about 2,000 (36%) were called active. Not shown: some 18% with an inconclusive outcome. Rule as the data show it: active = normalized growth mostly below about 0.91 (no sharp cut-off); inconclusive = no clear call, values can overlap the other calls; inactive = mostly above about 0.92. The list shows a part of the results.

Assay: chemical genetic growth profiling, strain panel (AID 1159580);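 also: tested at 20 µM; growth read once vehicle control cultures reached saturation at 30 °C; 1 = growth at the plate median or of vehicle wells; lower values mean less growth of the strain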
Conditions: S. cerevisiae deletion strains, growth OD
[1] = locus YAL021C, strain ccr4, hits give low values
[2] = locus YAL026C, strain drs2, hits give low values
[3] = locus YAL030W, strain snc1, hits give low values
[4] = locus YBL061C, strain skt5, hits give low values
[5] = locus YBR009C, strain hhf1, hits give low values
[6] = locus YBR023C, strain chs3, hits give low values
[7] = locus YBR171W, strain sec66, hits give low values
[8] = locus YBR231C, strain swc5, hits give low values
[9] = locus YBR279W, strain paf1, hits give low values
[10] = locus YCL011C, strain gbp2, hits give low values
[11] = locus YCL016C, strain dcc1, hits give low values
[12] = locus YCL069W, strain vba3, hits give low values
[13] = locus YCR088W, strain abp1, hits give low values
[14] = locus YDL005C, strain med2, hits give low values
[15] = locus YDL040C, strain nat1, hits give low values
[16] = locus YDR001C, strain nth1, hits give low values
[17] = locus YDR069C, strain doa4, hits give low values
[18] = locus YDR137W, strain rgp1, hits give low values
[19] = locus YDR159W, strain sac3, hits give low values
[20] = locus YDR297W, strain sur2, hits give low values
[21] = locus YDR334W, strain swr1, hits give low values
[22] = locus YDR335W, strain msn5, hits give low values
[23] = locus YDR392W, strain spt3, hits give low values
[24] = locus YEL003W, strain gim4, hits give low values
[25] = locus YEL037C, strain rad23, hits give low values
[26] = locus YEL061C, strain CIN8 (second series), hits give low values
[27] = locus YER015W, strain faa2, hits give low values
[28] = locus YER016W, strain bim1, hits give low values
[29] = locus YER111C, strain swi4, hits give low values
[30] = locus YER155C, strain BEM2 (second series), hits give low values
[31] = locus YFR010W, strain ubp6, hits give low values
[32] = locus YGL167C, strain pmr1, hits give low values
[33] = locus YGL173C, strain kem1, hits give low values
[34] = locus YGL227W, strain vid30, hits give low values
[35] = locus YGL240W, strain doc1, hits give low values
[36] = locus YGL253W, strain hxk2, hits give low values
[37] = locus YHR013C, strain ard1, hits give low values
[38] = locus YHR027C, strain rpn1, hits give low values
[39] = locus YHR142W, strain chs7, hits give low values
[40] = locus YJL092W, strain hpr5, hits give low values
[41] = locus YJL095W, strain BCK1 (second series), hits give low values
[42] = locus YJL115W, strain asf1, hits give low values
[43] = locus YJL129C, strain trk1, hits give low values
[44] = locus YJL154C, strain vps35, hits give low values
[45] = locus YJL164C, strain tpk1, hits give low values
[46] = locus YJL166W, strain qcr8, hits give low values
[47] = locus YKL160W, strain elf1, hits give low values
[48] = locus YKR026C, strain gcn3, hits give low values
[49] = locus YKR091W, strain srl3, hits give low values
[50] = locus YLL001W, strain dnm1, hits give low values
[51] = locus YLL026W, hits give low values
[52] = locus YLL041C, strain sdh2, hits give low values
[53] = locus YLR027C, strain aat2, hits give low values
[54] = locus YLR221C, strain rsa3, hits give low values
[55] = locus YLR258W, strain gsy2, hits give low values
[56] = locus YLR262C, strain YPT6 (second series), hits give low values
[57] = locus YLR320W, strain mms22, hits give low values
[58] = locus YLR342W, strain FKS1, hits give low values
[59] = locus YLR357W, strain rsc2, hits give low values
[60] = locus YLR370C, strain arc18, hits give low values
[61] = locus YLR384C, strain iki3, hits give low values
[62] = locus YML120C, strain ndi1, hits give low values
[63] = locus YMR058W, strain fet3, hits give low values
[64] = locus YMR125W, strain sto1, hits give low values
[65] = locus YMR129W, hits give low values
[66] = locus YMR205C, strain PFK2, hits give low values
[67] = locus YMR231W, strain pep5, hits give low values
[68] = locus YNL071W, strain lat1, hits give low values
[69] = locus YNL209W, strain ssb2, hits give low values
[70] = locus YNL248C, strain rpa49, hits give low values
[71] = locus YNL322C, strain KRE1 (second series), hits give low values
[72] = locus YNR049C, strain mso1, hits give low values
[73] = locus YOR001W, strain rrp6, hits give low values
[74] = locus YOR070C, strain gyp1, hits give low values
[75] = locus YOR080W, strain dia2, hits give low values
[76] = locus YOR083W, strain WHI5, hits give low values
[77] = locus YOR106W, strain vam3, hits give low values
[78] = locus YOR265W, strain rbl2, hits give low values
[79] = locus YOR270C, strain vph1, hits give low values
[80] = locus YOR290C, strain snf2, hits give low values
[81] = locus YPL051W, strain arl3, hits give low values
[82] = locus YPL078C, strain atp4, hits give low values
[83] = locus YPL106C, strain sse1, hits give low values
[84] = locus YPL240C, strain hsp82, hits give low values

Measured: normalized growth

Cc1nc(N=Nc2ccc(C(=O)O)cc2)c(COP(=O)(O)O)c(C=O)c1O
inactive: locus YAL040C, strain CLN3, hits give low values 0.978 | locus YCL061C, strain MRC1 (second series), hits give low values 1.01 | locus YDR150W, strain NUM1, hits give low values 1.02 | locus YDR363W, strain ESC2, hits give low values 1 | locus YER002W, strain NOP16, hits give low values 1.02 | locus YMR263W, strain SAP30, hits give low values 1.01 | locus YMR307W, strain GAS1, hits give low values 1.04 | locus YNL128W, strain TEP1, hits give low values 0.99 | locus YNL175C, strain NOP13, hits give low values 1.01 | locus YNL197C, strain WHI3, hits give low values 1.01 | locus YNL224C, strain SQS1, hits give low values 1.01 | locus YOR083W, strain WHI5 (second series), hits give low values 1.03 | locus YPL055C, strain LGE1, hits give low values 1.01 | locus YPL241C, strain CIN2, hits give low values 1.01

COC(=O)C1=COC(OC2OC(CO)C(O)C(O)C2O)C2C(C)CC(=O)C12O (centres undefined)
inactive: [1] 0.942 | [2] 0.994 | [3] 0.975 | [4] 0.991 | [5] 0.944 | [6] 0.986 | [7] 0.983 | [8] 1.02 | [9] 0.995 | [10] 0.982 | [11] 0.978 | [12] 0.987 | [13] 1 | [14] 0.986 | [15] 0.994 | [16] 0.965 | [17] 0.985 | [18] 0.982 | [19] 1.03 | locus YDR195W, strain ref2 0.989 | [20] 0.993 | [21] 0.959 | [22] 0.994 | [23] 0.898 | [24] 0.989 | [25] 0.984 | [26] 0.984 | [27] 0.977 | [28] 0.985 | [29] 0.987 | [30] 1.01 | [31] 0.989 | [32] 0.966 | [33] 0.997 | [34] 0.991 | [35] 1.01 | [36] 1.01 | [37] 0.953 | [38] 0.967 | [39] 0.993 | [40] 0.983 | [41] 0.982 | [42] 0.972 | [43] 1 | [44] 0.978 | [45] 0.946 | [46] 0.975 | [47] 0.979 | [48] 0.986 | [49] 0.978 | [50] 1.01 | [51] 0.987 | [52] 0.98 | [53] 1.01 | [54] 1.03 | [55] 0.993 | [56] 0.984 | [57] 1.03 | [58] 0.999 | [59] 0.975 | [60] 1.01 | [61] 0.998 | [62] 0.955 | [63] 0.987 | [64] 0.937 | [65] 0.975 | [66] 0.945 | [67] 0.99 | [68] 0.974 | [69] 1 | [70] 1.03 | [71] 0.978 | [72] 0.971 | [73] 1.02 | [74] 0.996 | [75] 0.992 | [76] 0.98 | [77] 0.94 | [78] 0.999 | [79] 1.02 | [80] 0.927 | [81] 0.999 | [82] 0.954 | [83] 0.959 | [84] 0.986

COc1ccc(-c2cc(=O)c3c(O)cc(OC)c(OC)c3o2)c(OC)c1
inactive: [1] 0.977 | [2] 1.02 | [3] 1.02 | [4] 0.997 | [5] 0.964 | [6] 0.989 | [7] 1.04 | [8] 0.966 | [9] 1.01 | [10] 1.01 | [11] 1 | locus YCL061C, strain MRC1, hits give low values 1.03 | [12] 1.04 | [13] 1.03 | [14] 1.02 | [15] 1.02 | [16] 1.04 | [17] 0.97 | [18] 0.943 | [19] 1.02 | locus YDR195W, strain ref2 1.07 | [20] 1.02 | [21] 1.05 | [22] 1.03 | [23] 0.846 | [24] 1.01 | [26] 1.04 | [27] 0.971 | [28] 1.02 | [29] 1.05 | [30] 0.956 | [31] 1 | [32] 0.998 | [33] 1.02 | [34] 1.04 | [35] 1.04 | [36] 1.01 | [37] 0.975 | [38] 0.985 | locus YHR030C, strain SLT2, hits give low values 1.04 | locus YHR079C, strain IRE1, hits give low values 1.03 | [39] 1 | [40] 1.04 | [41] 1.01 | locus YJL095W, strain BCK1, hits give low values 0.967 | [42] 1.05 | [43] 1.02 | [44] 1.04 | [45] 0.95 | [46] 1 | locus YJL187C, strain SWE1, hits give low values 1.02 | locus YJR066W, strain TOR1, hits give low values 0.973 | [47] 0.993 | [48] 1.05 | [49] 1.03 | [50] 1.01 | [51] 1.02 | [52] 1.02 | [53] 0.996 | locus YLR113W, strain HOG1, hits give low values 0.932 | [54] 0.966 | [55] 1.01 | [56] 0.907 | [57] 0.966 | [58] 0.997 | [59] 0.994 | [60] 1.03 | [61] 1.02 | [62] 1.02 | [63] 0.917 | [64] 1.05 | [65] 1.03 | [66] 1.01 | [67] 1.03 | [68] 1.02 | locus YNL183C, strain NPR1, hits give low values 0.893 | [69] 0.937 | [70] 1.05 | [71] 1.04 | [72] 1.03 | [73] 1.01 | [74] 0.997 | [75] 1.04 | [76] 0.962 | [77] 0.944 | locus YOR231W, strain MKK1, hits give low values 1.03 | [78] 1.01 | [79] 1.03 | [80] 0.961 | [81] 0.916 | [82] 1.03 | [83] 0.983 | [84] 1.02 | locus YPL256C, strain CLN2, hits give low values 1.01
active: [25] 1.1 [resistant]
